This is a sample that favours compounds with a hit; in the whole collection about 0.41% have one here.
TRPML1 inh: inhibitors of human TRPML1 channel; TRPML1-inducible cells, Ca2+ dye fluorescence, FDSS; active compounds read low; inhibition of EC80 agonist-evoked calcium signal; activity change, negative = inhibition, % (test concentration not listed); hit rate 0.02% among 390,000; Q9GZU1; in the data active = activity change below about -50%; inconclusive = between about -30% and that limit;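 note: stimulus is agonist 54-4 at its EC80 concentration; % is set by controls: 0 for no effect and ±100 for the full control effect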
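Calcium fluorescence in TRPML1-DL cells induced overnight with Tet: a 110 s read after compound pin addition, then a 110 s antagonist read after challenge with 54-4 at 4 uM final (EC80).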
TRPML1 agonist: activates the human TRPML1 channel | TRPML1-expressing cells, Ca2+ dye fluorescence, FDSS | activation, % (no concentration beside the values) | AID 624414 | hit rate 0.12% among 410,000 | Q9GZU1; in the data active = activation above about 50%; inconclusive = mostly about 30% to 49%; note: 0% is about no effect
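Agonist activity was taken from a 110 s kinetic Ca2+ dye read on the FDSS after pinning compounds onto TRPML1-DL cells. The cells were seeded at 1,500/well with Tet inducer, incubated about 16 h, then dye-loaded at room temperature.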
TRPV1 potentiator: human TRPV1 potentiation. Q8NER1. TRPV1-expressing cells, Fluo-8 calcium influx, capsaicin EC20 potentiation. hit rate 0.02% among 320,000. potentiation, % at 8.33 µM. AID 540277; in the data active = potentiation above about 80%; inconclusive = between about 30% and that limit; note: 0% is about no effect
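TRPV1-expressing cells were cultured overnight at 35.5C and loaded with Fluo-8 calcium dye for 40 to 90 min at room temperature. After a 10 s baseline, compound was added and calcium influx was read kinetically for 3 min (ex 480/em 520 nm).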
LDHA block: LDHA (human) enzyme inhibition; purified LDHA, NADH/diaphorase-resazurin fluorescence; active compounds read low; hit rate 0.15% among 480,000; activity change, % (values are at about 110 or 230 µM); in the data active = activity change below about -30%; inconclusive = mostly about -25% to -30%;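 note: plate controls were DMSO wells for no effect and wells without enzyme for full effect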
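Human LDH5 at 2 nM final in Tris HCl pH 7.4 with 0.06 mM NADH and 0.2 mM pyruvate, reacted 5 minutes at room temperature. Remaining NADH coupled via diaphorase/resazurin; resorufin fluorescence read at 0 and 20 minutes, normalized to enzyme-free and DMSO wells.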
TRPV1 agonist: activates the human vanilloid receptor TRPV1. TRPV1-expressing cells, Fluo-8 calcium influx, agonist mode. Q8NER1. AID 540275. activation, % at 8.33 µM. hit rate 0.19% among 320,000; in the data active = activation above about 80%; inconclusive = between about 30% and that limit; note: 0% is about no effect
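Cells expressing TRPV1 were dye-loaded with Fluo-8 and read kinetically: 10 s baseline, 3 min after compound (agonist portion), then 2 min after EC20 capsaicin (allosteric enhancer portion). Calcium-bound dye fluorescence at 480/520 nm.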
Active calls of the source: *; ? = inconclusive; . = no result given.

SMILES | TRPML1 inh | TRPML1 agonist | TRPV1 potentiator | LDHA block | TRPV1 agonist
O[C@@H]1CN(Cc2cccs2)[C@@H](c2ccc(Cl)cc2)C[C@H]1n1cc(-c2ccc(F)cc2)nn1 | 2 | 0 | . | -30* | .
CCCCC#Cc1ccc(C(=O)NNC(=O)Nc2ccccc2)o1 | -16 | 0 | 25 | -39* | -1
Cc1cc(=O)oc2cc(OCc3nc(-c4ccccc4)no3)ccc12 | . | . | . | -3 | .
OC(CNCC(c1ccco1)N1CCCCC1)c1ccccc1 (stereo not drawn) | -2 | 0 | -7 | -31* | -5
N#Cc1nc(-c2ccc(F)cc2)oc1N1CCN(Cc2ccccc2)CC1 | . | . | . | -34* | .
N#Cc1cc(C(=O)c2ccccc2O)cn(-c2nccs2)c1=O | -23 | 64* | -17 | -4 | 87*
CCOC(=O)[C@H]1[C@H]2COc3ccc(OC)cc3[C@@H]2N2C(=O)c3ccc(Cl)cc3NC(=O)[C@@]12C | 38 | 0 | ? | 0 | 90*
CC(C)c1ccc(-c2csc(NC(=O)COCc3nc4ccccc4c(=O)[nH]3)n2)cc1 | . | . | . | 2 | .
CC(=O)NC1CCCc2c1cnn2-c1ccc(C(C)(C)C)cc1 (stereo not drawn) | -15 | -1 | -10 | -6 | ?
CC[n+]1c(/C=C/N(C)c2ccccc2)oc2ccc(Cl)cc21 | 21 | 1 | -6 | 21 | -3
O=S(=O)(c1ccc(F)cc1)N1CCN(c2ccc(NCc3ccccc3)nn2)CC1 | . | . | . | 5 | .
CCN1CCN(c2oc(-c3ccccc3F)nc2C#N)CC1 | . | . | . | -31* | .
Cc1nn(-c2ccccn2)c2nc(-c3cccs3)cc(C(=O)NCc3ccco3)c12 | 10 | 1 | -4 | 2 | 83*
CN(C)c1ccc(/C=C/c2ccnc3c(Cl)cccc23)cc1 | . | 54* | . | . | .
CN(C)CCCOc1ccc(C(C)(C)c2ccccc2)cc1 | 18 | 0 | 8 | -16 | 1
COc1cc(/C=C/C(=O)c2ccc(O)cc2)cc(Cl)c1O | . | . | . | 2 | .
O=c1oc2cc(O)ccc2cc1-c1nc2c(s1)CCc1ccccc1-2 | -6 | 83* | -13 | 6 | 83*
CSc1ccccc1C(=O)Nc1ccc(C)cc1C | 4 | 2 | -13 | -12 | -1
CCOC(=O)[C@H]1[C@H]2COc3ccc(Cl)cc3[C@@H]2N2C(=O)c3cc(OC)ccc3NC(=O)[C@@]12C | 2 | 2 | 12 | -7 | ?
O=C(NCc1ccc2c(c1)OCO2)c1nn(-c2ccccc2)c(=O)c2ccccc12 | -6 | -1 | -11 | 6 | 7
N#CC1=C(N)OC2=C(CC/C2=C\c2ccccc2Cl)C1c1ccccc1Cl (stereo not drawn) | -10 | 2 | 17 | -3 | 0
CCOC(=O)c1nc2sc3c(c2c(=O)n1C(C)C(=O)OCC)CCCC3 (stereo not drawn) | 6 | 2 | 8 | -5 | 80*
Cc1ccc(NC(=O)c2ccc(S(=O)(=O)N3CCCCC3)cc2)nc1 | 38 | 0 | -18 | -2 | ?
CCN(CC)S(=O)(=O)c1cc(NC(=O)c2ccc(Br)s2)ccc1C | 17 | 0 | -12 | -14 | 83*
Cc1ccc(NC(=O)C(C)N(C)Cc2ccc3c(c2)OCCO3)cc1F (stereo not drawn) | . | . | . | 1 | .
SMILES | TRPML1 inh | TRPML1 agonist | TRPV1 potentiator | LDHA block | TRPV1 agonist
COc1ccc(S(=O)(=O)N2CCN(C(=O)c3cc(-c4ccccc4OC)n[nH]3)CC2)cc1 | 2 | 2 | 17 | -3 | 82*
C(#Cc1ccccc1)CN1CCCC1 | . | . | . | 10 | .
Cc1ccccc1-c1ccc(/C=C2/SC(N3CCOCC3)=NC2=O)o1 | -3 | 1 | -2 | 3 | 84*
O=C(Nc1ccncc1)C1CCN(S(=O)(=O)c2ccccc2C(F)(F)F)CC1 | 1 | 0 | -5 | -7 | 83*
NS(=O)(=O)c1cc(C(=O)NC2CCSc3ccccc32)ccc1Cl (stereo not drawn) | -10 | 0 | -1 | -66* | -1
Cc1ccc([N+](=O)[O-])c(C(=O)N/N=C/c2cccs2)c1 | 23 | -1 | 20 | -2 | 83*
Cc1ccc(NC(=O)CN2C(=O)N/C(=C\c3cccn3-c3ccc(C(=O)O)cc3)C2=O)cc1 | . | . | . | -22 | .
CC(=O)c1ccc(NC(=O)NC2CCCc3ccccc32)cc1 (stereo not drawn) | -6 | -1 | -3 | -15 | ?

Screens: PubChem, National Center for Advancing Translational Sciences (NCATS)
